Results: PubChem BioAssay (NCI)
About 79,000 compounds went through this panel and 15% of them were active in at least one assay; those are over-represented in the sample as a whole. Activity calls are given as the source filed them. Cut-off read from the data, not from the text of the source: active = growth inhibition above about 70%; inactive = the rest.

Key:
[1] = NCI Yeast Anticancer Drug Screen. Data for the rad52 strain (AID 147);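 note: 0% = growth of vehicle-treated control cultures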; details: S. cerevisiae rad52 mutant growth inhibition, stronger effect = higher value
Method in brief: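 Screen used a yeast mutant impaired in DNA repair. After compound exposure, growth was measured. Values reflect inhibition compared with vehicle-treated cells.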

[2] = NCI Yeast Anticancer Drug Screen. Data for the wt1 strain (AID 149);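 note: 0% = growth of vehicle-treated wt1 cultures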; details: S. cerevisiae wt1 strain (SPY 50644) growth inhibition, stronger effect = higher value
Method in brief: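 Compounds are added to wt1 yeast cultures. Growth is then measured. Inhibition is expressed relative to vehicle-treated controls.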

[3] = NCI Yeast Anticancer Drug Screen. Data for the rad50EPP+ strain (AID 151);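 note: 0% = growth of vehicle-treated control cultures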; details: S. cerevisiae rad50 mutant strain, stronger effect = higher value
Method in brief: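 Exposing the rad50EPP+ strain to each compound, growth was compared with vehicle-only cultures to give inhibition.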

[4] = NCI Yeast Anticancer Drug Screen. Data for the mgt1 strain (AID 153); details: S. cerevisiae mgt1 mutant growth inhibition, stronger effect = higher value
Method in brief: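 Genetically defined yeast (mgt1) treated with compound; inhibition of growth expressed against vehicle-treated controls.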

[5] = NCI Yeast Anticancer Drug Screen. Data for the rad50 strain (AID 155);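 note: 0% = growth of vehicle-only cultures of the same strain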; details: S. cerevisiae rad50 strain growth inhibition, stronger effect = higher value
Method in brief: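 Inhibition values express reduced yeast growth in compound-treated cultures relative to vehicle-treated controls.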

[6] = NCI Yeast Anticancer Drug Screen. Data for the mec2-1 strain (AID 157); details: S. cerevisiae mec2-1 strain, stronger effect = higher value
Method in brief: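 Readout is yeast growth inhibition, normalised to vehicle-treated controls, in the mec2-1 strain exposed to compound.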

[7] = NCI Yeast Anticancer Drug Screen. Data for the rad14 strain (AID 159);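 note: 0% = growth of vehicle-treated control cultures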; details: S. cerevisiae rad14 strain growth inhibition, stronger effect = higher value
Method in brief: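 A mutant yeast strain defective in DNA damage repair is treated with compound; inhibition of its growth is scored against untreated, vehicle-exposed cultures.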

[8] = NCI Yeast Anticancer Drug Screen. Data for the sgs1 mgt1 strain (AID 161);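 note: 0% = growth of cultures given vehicle only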; details: S. cerevisiae sgs1 mgt1 strain, stronger effect = higher value
Method in brief: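 Yeast cells carrying a defined DNA-repair defect were exposed to test compounds. Growth inhibition was measured relative to vehicle-treated controls.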

[9] = NCI Yeast Anticancer Drug Screen. Data for the CLN2oe strain (AID 163);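 note: 0% = growth of vehicle-only control cultures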; details: S. cerevisiae CLN2oe strain, stronger effect = higher value
Method in brief: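 Values reflect how much compound exposure reduced yeast growth, referenced to vehicle-exposed cells. Assay organism is a strain with a defined genetic change affecting cell-cycle control.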

[10] = NCI Yeast Anticancer Drug Screen. Data for the cln2 rad14 strain (AID 165);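 note: 0% = growth equal to vehicle treated cultures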; details: S. cerevisiae cln2 rad14 strain, stronger effect = higher value
Method in brief: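 Relative to vehicle controls, growth inhibition of compound-treated cln2 rad14 yeast was recorded.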

[11] = NCI Yeast Anticancer Drug Screen. Data for the bub3 strain (AID 167); details: S. cerevisiae bub3 mutant strain, stronger effect = higher value
Method in brief: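 Steps: expose the mutant yeast strain to compound; grow alongside vehicle-treated cultures; measure growth; express inhibition against the vehicle cultures.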

[12] = at 5.0 µM (retest, dose inferred, filed as 0.5)
[13] = at 50.0 µM (retest, dose inferred, filed as 5.0)

Measured: growth inhibition

N#CC(C(=O)Nc1ccccc1)C1=C(Cl)C(=O)c2ccccc2C1=O (stereo not given)
active: [1]; at 11.0 µM 98% | [1]; at 33.0 µM 98% | [1]; at 100.0 µM 97% | [2]; at 11.0 µM 95% | [2]; at 33.0 µM 97% | [2]; at 100.0 µM 96% | [3]; at 11.0 µM 97% | [3]; at 33.0 µM 97% | [3]; at 100.0 µM 96% | [4]; at 11.0 µM 98% | [4]; at 33.0 µM 97% | [4]; at 100.0 µM 97% | [5]; at 11.0 µM 97% | [5]; at 33.0 µM 97% | [5]; [13] 98% | [5]; at 50.0 µM 91.8% | [5]; at 100.0 µM 96% | [6]; at 3.7 µM 73% | [6]; [12] 73% | [6]; at 11.0 µM 98% | [6]; at 33.0 µM 97% | [6]; [13] 99% | [6]; at 50.0 µM 93% | [6]; at 100.0 µM 96% | [7]; at 11.0 µM 98% | [7]; at 33.0 µM 97% | [7]; at 100.0 µM 95% | [8]; [13] 98% | [8]; at 50.0 µM 93.1% | [9]; at 11.0 µM 98% | [9]; at 33.0 µM 97% | [9]; at 100.0 µM 96% | [10]; [13] 98% | [10]; at 50.0 µM 91.8% | [11]; at 11.0 µM 97% | [11]; at 33.0 µM 97% | [11]; [13] 98% | [11]; at 50.0 µM 92% | [11]; at 100.0 µM 95%
inactive: [1]; at 1.2 µM 7% | [1]; at 3.7 µM 57% | [2]; at 1.2 µM -23% | [2]; at 3.7 µM 12% | [3]; at 1.2 µM 13% | [3]; at 3.7 µM 43% | [4]; at 1.2 µM 23% | [4]; at 3.7 µM 6% | [5]; at 1.2 µM 4% | [5]; at 3.7 µM 38% | [5]; [12] 9% | [6]; at 1.2 µM -8% | [7]; at 1.2 µM -26% | [7]; at 3.7 µM 42% | [8]; [12] 8% | [9]; at 1.2 µM 4% | [9]; at 3.7 µM 45% | [10]; [12] 53% | [11]; at 1.2 µM -49% | [11]; at 3.7 µM -5% | [11]; [12] 62%
